The source of these data is PubChem BioAssay AID493200 (National Center for Advancing Translational Sciences (NCATS), 2011).

Records with an inconclusive call do not appear. Active and inactive are the calls of the source. The call rests on the fitted dose curve; in most records, active means well fitted activation curve with a large enough effect; inconclusive means small, poorly fitted or top-dose-only effect; inactive means no such curve, though single readings can be large or run the other way.
Potency means the concentration at half of the fitted maximal effect.

The assay can be described thus: qHTS Assay for Rab9 Promoter Activators: Initial hit validation from the primary screen. On activation: % of control where 0% means no effect. The following applies: Huh7 Rab9 promoter luciferase reporter, 24 h; series mostly up to 46.1 µM; activation: at the top concentration. In short, it runs like this:
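Huh7 cells stably carrying a Rab9 promoter–luciferase construct, plated in reduced-serum medium with 10% FBS, rested 2 h, then exposed to compounds in DMSO for 24 h at 37C. Luminescence read 10 min after adding Amplite luciferase reagent.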
`O=C(CCc1cccc(Cl)c1)NC1CCCN(Cc2ccccc2F)C1` (stereo unspecified): the “activation” value was -12.7% (inactive). Same read-out and setting: for `O=C(O)CSc1nnc(-c2ccncc2)n1CCc1ccccc1` the value was 6.2% (inactive); for `Cc1ccc2nc(Nc3ccc(Cl)cc3)c3nncn3c2c1`, -3.26% (inactive). On the same count and under the same terms, for `COc1ccc(OC)c(S(=O)(=O)N2CCN3CCCC3C2)c1` (stereo unspecified) the value was 0.203% (inactive). In the case of `CC(C)(C)NC(=S)NNC(=O)c1ccc2ncccc2c1`, the Potency was 1.77 µM (active). `COc1ccc([N+](=O)[O-])cc1COc1ccc2c(-c3ccccc3)cc(=O)oc2c1`: the “activation” value is 2.92% (inactive). For the compound `CC(=O)NC(CCCN1C(=O)c2ccccc2C1=O)c1nnn(C)n1` (stereo unspecified), the “activation” value was 1.74% (inactive). Turning to `N#CC/C(N)=N/NC(=O)CCCNc1ncc(C(F)(F)F)cc1Cl`, the Potency is 19.9 µM (active). The same measure, in the same setting: for `Cc1ccc(N=Cc2sc(O)c3ccccc23)c(C)c1` the value was 2.23 µM (active). The same measure, in the same setting: the value for `Cc1csc(NC(=O)CSc2nnc(-c3ccncc3)o2)n1` was 25 µM (active).

Consider `O=C(C[N+]1(CC#Cc2ccccc2)CCCCC1)c1ccccc1`, for which the “activation” value is 0.37% (inactive). For `Cc1ccc(NC(=O)NC(=O)c2ccccc2)cc1F`, the Potency was 0.445 µM (active). Turning to `O=C(C1COc2ccccc2O1)N1CCN(S(=O)(=O)c2ccccc2)CC1` (stereo unspecified), the “activation” value was -3.72% (inactive). Turning to `Cn1c(SCc2ccccc2)nnc1-c1cnccn1`, the Potency was 14.1 µM (active). `Cc1nnc2n(c1=O)N=C(c1ccc(Cl)cc1)CS2`: the Potency was 0.888 µM (active). `CC1CCc2sc(C(=O)NNC(=S)NC3CC3)cc2C1` (stereo unspecified): the Potency was 19.9 µM (active).
